This note sets out measurements from ChEMBL document CHEMBL1157539, “Thousands of chemical starting points for antimalarial lead identification” (Nature, 2010).

Common to all, as to type: functional
The test system of assay [1] is Plasmodium falciparum. The assay is described as follows: GSK_TCMDC: Inhibition of Plasmodium falciparum 3D7 in whole red blood cells, using parasite LDH activity as an index of growth. Test compounds present at 2uM.
The subject of assay [2] is Plasmodium falciparum. The assay is described as follows: GSK_TCMDC: Inhibition of Plasmodium falciparum Dd2 in whole red blood cells, using parasite LDH activity as an index of growth. Test compounds present at 2uM.
The subject of assay [3] is HepG2. The assay is described as follows: GSK_TCMDC: Percent inhibition of human HepG2 cell line. Test compounds present at 10uM.

`CS(=O)(=O)c1ccc(CNCc2ccc(-c3cccc(-c4nc5ccccc5[nH]4)c3)cc2)cc1.O=C(O)C(F)(F)F`: the values for the Inhibition in assay [1], in assay [2] and in assay [3] were 100%, 88% and 17%, respectively.

For the molecule `COc1cc(NC(=O)N2CCOC(CCN3CCC4(CCc5ccccc54)CC3)(c3ccc(Cl)c(Cl)c3)C2)cc(OC)c1OC` (centres undefined), the Inhibition (in general, the share of the control response that was lost under treatment) in assay [1] is listed as 94%; in assay [2], 67%; in assay [3] it was 17%.

With `Cc1nc(C(C)Nc2nncc(-c3ccc(Cl)cc3)n2)cs1` (centres undefined), the Inhibition in assay [1] is 91%; in assay [2], 55%; in assay [3] it was 0%.

`COc1ccc(-c2cccc(NC(=O)c3ccc(Cl)cc3)c2)cc1CN1CCCC1.O=C(O)C(F)(F)F`: the results for the Inhibition in assay [1], in assay [2] and in assay [3] were 97%, 52% and 55%, respectively.

In the case of `Cc1onc(-c2ccc(Cl)cc2)c1-c1ccnn1S(=O)(=O)c1ccc(Cl)cc1`, the Inhibition in assay [1] is 100%; in assay [2], 99%; in assay [3], 0%.

With `COc1ccc2nc(C)cc(N/N=C/c3ccc([N+](=O)[O-])cc3)c2c1`, the Inhibition stood at 100% in assay [1], 70% in assay [2] and 0% in assay [3].

Take `COc1ccc(NCCCNc2ccnc3ccccc23)cc1`: the Inhibition in assay [1] was 88%; in assay [2], 17%; in assay [3], 34%.

For `Br.c1cc(C2=NC3CCCCC3N2)ccc1OCCCCCOc1ccc(C2=NC3CCCCC3N2)cc1` (centres undefined), the Inhibition in assay [1] is 100%; in assay [2] it was 23%; in assay [3], 80%.

On to `CCCCCCCCNCc1c(O)ccc2ccccc12.Cl`, for which the Inhibition in assay [1] worked out at 99%; in assay [2], 94%; in assay [3], 0%.

For the molecule `O=C(O)C(F)(F)F.O=S(=O)(NCCN1CCCC1)c1cccc(-c2cccc(CNCc3ccccc3)c2)c1`, the Inhibition in assay [1] was found to be 97%; in assay [2], 73%; in assay [3], 32%.

For the molecule `CS(=O)(=O)Nc1cccc(-c2cnc3[nH]cc(-c4cccc(CN)c4)c3c2)c1`, the Inhibition came to 96% in assay [1], 82% in assay [2] and 25% in assay [3].

Turning to `O=C(/C=C/c1ccc(Cl)c(Cl)c1)NCCCCN1CCC(c2c[nH]c3ccccc23)CC1`, the Inhibition in assay [1] stood at 91%; in assay [2], 11%; in assay [3], 57%.

In the case of `Cc1cc(-c2ccc3c(c2)CCN(CCCOc2ccc4c(c2)CCN4C(=O)/C=C/c2ccccc2Cl)CC3)no1`, the results for the Inhibition in assay [1], in assay [2] and in assay [3] were 88%, 50% and 52%, respectively.

Regarding `Cc1ccc2cc(NC(=O)c3cccc(C(=O)Nc4ccc5nc(C)ccc5c4)n3)ccc2n1`, the Inhibition stood at 92% in assay [1], 23% in assay [2] and 21% in assay [3].

With `CCn1ccc2c(N3CCCS3(=O)=O)cc(C(=O)N[C@@H](Cc3ccccc3)[C@H](O)CNC3CCCCC3)cc21`, the Inhibition in assay [1] is 97%; in assay [2] it was 98%; in assay [3] it was 0%.

Turning to `O=C(CC(c1ccccc1)c1ccccc1O)N1CCOCC1` (centres undefined), the Inhibition was 84% in assay [1], 5% in assay [2] and 30% in assay [3].

Regarding `CC(=O)Nc1ncc(C(=O)Nc2cccc(-c3ccc(-c4nc5cccc(C)c5[nH]4)cc3)c2)s1`, the Inhibition in assay [1] was found to be 100%; in assay [2], 78%; in assay [3], 69%.

Take `CCc1c(CCNCCCCCNCCc2ccc(OC)c(OC)c2CC)ccc(OC)c1OC.Cl`: the results for the Inhibition in assay [1], in assay [2] and in assay [3] were 100%, 1% and 59%, respectively.

With `COc1ccc2ccccc2c1CCCCN1CCN(CC(c2ccc(F)cc2)N2CCN(C3CCCC3)CC2)CC1.O=C(O)C(F)(F)F` (centres undefined), the Inhibition in assay [1] is 88%; in assay [2], 51%; in assay [3] it was 88%.

In the case of `CCCCCCNC(=O)C1Cc2c([nH]c3ccc(C)cc23)C2(CCN(Cc3ccccc3)CC2)N1` (centres undefined), the Inhibition in assay [1] is given as 84%; in assay [2] it was 25%; in assay [3] it was 25%.

For `CCN(CC)CCOC(=O)c1ccc(NC(=O)c2cn(-c3ccccc3)nc2-c2cccs2)cc1.Cl`, the Inhibition amounted to 100% in assay [1], 59% in assay [2] and 25% in assay [3].

With `COc1c(OC)c(OC)c2ccccc2c1CCNCCCCNCCc1c(OC)c(OC)c(OC)c2ccccc12.CS(=O)(=O)O`, the values for the Inhibition in assay [1], in assay [2] and in assay [3] were 99%, 72% and 100%, respectively.

For `CN1CCC(NCc2ccc(-c3cccc(-c4nc5ccccc5[nH]4)c3)cc2)CC1.O=C(O)C(F)(F)F`, the Inhibition in assay [1] was determined as 100%; in assay [2] it was 96%; in assay [3] it was 50%.

For `Nc1nc(N)c2c(Cl)c(CNc3cccc(C(=O)O)c3)ccc2n1`, the Inhibition in assay [1] is listed as 93%; in assay [2] it was 97%; in assay [3], 69%.

In the case of `CN(Cc1ccccc1)C1CCCN(c2cc(NC(=O)c3cccs3)ccn2)C1.O=C(O)C(F)(F)F` (centres undefined), the Inhibition was 88% in assay [1], 90% in assay [2] and 2% in assay [3].

Take `COc1ccc(-c2nnc(Sc3ccc(C#N)c([N+](=O)[O-])c3)n2CCC(C)C)cc1`: the figures for the Inhibition in assay [1], in assay [2] and in assay [3] were 89%, 53% and 15%, respectively.

For the molecule `Cc1cccc2nc(-c3ccc(-c4cccc(CN5CCN(c6ccc(C#N)cn6)CC5)c4)s3)[nH]c12.O=C(O)C(F)(F)F`, the results for the Inhibition in assay [1], in assay [2] and in assay [3] were 85%, 8% and 37%, respectively.

`CC(C)CCN(Cc1cncn1Cc1cccc(C(F)(F)F)c1)C(=O)c1ccccc1C#N`: the Inhibition worked out at 99% in assay [1], 96% in assay [2] and 0% in assay [3].

As for `Cn1nc(C(F)(F)F)c(-c2ccc(F)cc2)c1NC(=O)Nc1ccc(F)cc1`, the Inhibition in assay [1] is on record as 100%; in assay [2], 99%; in assay [3] it was 5%.

In the case of `CC(C)NCc1cccc(-c2ccc(NS(=O)(=O)c3cccc4cccnc34)cc2)c1.O=C(O)C(F)(F)F`, the values for the Inhibition in assay [1], in assay [2] and in assay [3] were 90%, 10% and 21%, respectively.

With `CN(C)CCCNCc1cn(S(=O)(=O)c2ccccc2Cl)c2ccccc12.Cl`, the figures for the Inhibition in assay [1], in assay [2] and in assay [3] were 92%, 71% and 20%, respectively.

`CC(C)(C)OC(=O)n1cc(C2CCN(CCCC34CCCc5cccc(c53)NC4=O)CC2)c2ccncc21` (centres undefined): the Inhibition in assay [1] is on record as 92%; in assay [2] it was 0%; in assay [3] it was 20%.

For `Cc1ccc(CCOCCCCCNCC(O)c2cc(Cl)c(N)c(Cl)c2)cc1` (centres undefined), the Inhibition in assay [1] is 99%; in assay [2], 98%; in assay [3] it was 10%.

For the molecule `CCCC(C)C(=O)N1CCOC(COCc2cccc(C(F)(F)F)c2)(c2ccc(Cl)cc2)C1` (centres undefined), the Inhibition in assay [1] is 97%; in assay [2] it was 91%; in assay [3], 2%.

In the case of `COc1ccc(CCNC(=O)c2cnc3c(c2)nc(-c2c[nH]c(-c4ccccc4)n2)n3CCc2c[nH]cn2)cc1`, the results for the Inhibition in assay [1], in assay [2] and in assay [3] were 96%, 70% and 16%, respectively.

As to `COc1ccc2nc3cc(Cl)ccc3c(NCCNCC(O)CO)c2n1.Cl` (centres undefined), the Inhibition in assay [1] amounted to 100%; in assay [2], 100%; in assay [3], 12%.

For `CN(C)Cc1ccc2nc(-c3cccc(Cc4cc(Cl)ccc4OCc4ccc(Cl)cc4F)n3)[nH]c2c1.Cl`, the Inhibition in assay [1] is given as 93%; in assay [2] it was 26%; in assay [3] it was 43%.

Turning to `O=C(CCOc1ccccc1)NCC1CCCO1` (centres undefined), the Inhibition in assay [1] came to 92%; in assay [2], 0%; in assay [3], 0%.

On to `CCOc1c(CNCCCNc2nc3ccccc3[nH]2)cc(Br)cc1OC.Cl`, for which the Inhibition in assay [1] is 99%; in assay [2] it was 0%; in assay [3], 29%.

As for `COc1ccc(C(=O)CC(=O)c2ccc(OC)cc2OC)c(OC)c1`, the Inhibition in assay [1] was 98%; in assay [2], 0%; in assay [3] it was 1%.

For `Br.CC1(C)NC(N)=NC(=N)N1OCCCOc1cccc2ccccc12`, the Inhibition in assay [1] worked out at 95%; in assay [2] it was 86%; in assay [3] it was 67%.

As for `CCc1ccc(NC(=O)C=NNC(=N)N)cc1.O=S(=O)(O)O`, the figures for the Inhibition in assay [1], in assay [2] and in assay [3] were 100%, 3% and 13%, respectively.

`O=C(/C=C/c1ccc(Cl)c(Cl)c1)NCCCCCN1CCN(C(=O)Nc2cccc(F)c2)CC1`: the values for the Inhibition in assay [1], in assay [2] and in assay [3] were 91%, 1% and 12%, respectively.
